Measurements reported in PubChem BioAssay (NCI).
About 79,000 compounds went through this panel and 15% of them were active in at least one assay; those are over-represented in the sample as a whole. A number with no mark means an inactive call. The source made the active and inactive calls. Rule as the data show it: active = growth inhibition above about 70%; inactive = the rest.

Legend:
[1] = NCI Yeast Anticancer Drug Screen. Data for the rad52 strain (AID 147);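 also: 0% = growth of vehicle-treated control cultures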; details: S. cerevisiae rad52 mutant growth inhibition, active compounds read high
In short: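 Read-out: growth inhibition versus vehicle-treated controls. Cells were a DNA repair-deficient yeast strain treated with compounds.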

[2] = NCI Yeast Anticancer Drug Screen. Data for the wt1 strain (AID 149);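 also: 0% = growth of vehicle-treated wt1 cultures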; details: S. cerevisiae wt1 strain (SPY 50644) growth inhibition, active compounds read high
In short: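 Yeast wt1 strain exposed to compounds; growth inhibition measured relative to vehicle-treated controls.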

[3] = NCI Yeast Anticancer Drug Screen. Data for the rad50EPP+ strain (AID 151);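 also: 0% = growth of vehicle-treated control cultures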; details: S. cerevisiae rad50 mutant strain, active compounds read high
In short: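 Growth inhibition read against vehicle controls in rad50EPP+ yeast, a strain altered in DNA damage repair, after compound exposure.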

[4] = NCI Yeast Anticancer Drug Screen. Data for the rad50 strain (AID 155);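 also: 0% = growth of vehicle-only cultures of the same strain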; details: S. cerevisiae rad50 strain growth inhibition, active compounds read high
In short: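 Yeast carrying a defined DNA repair defect were exposed to test compounds, and growth was compared with vehicle-treated controls to give percent inhibition.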

[5] = NCI Yeast Anticancer Drug Screen. Data for the mec2-1 strain (AID 157); details: S. cerevisiae mec2-1 strain, active compounds read high
In short: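 Yeast mec2-1 mutant treated with compound. Readout: growth inhibition vs vehicle controls.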

[6] = NCI Yeast Anticancer Drug Screen. Data for the rad14 strain (AID 159);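 also: 0% = growth of vehicle-treated control cultures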; details: S. cerevisiae rad14 strain growth inhibition, active compounds read high
In short: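 Yeast cells carrying a defined DNA-repair defect were exposed to compounds, and growth inhibition was calculated relative to vehicle-treated control cultures.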

[7] = NCI Yeast Anticancer Drug Screen. Data for the sgs1 mgt1 strain (AID 161);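 also: 0% = growth of cultures given vehicle only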; details: S. cerevisiae sgs1 mgt1 strain, active compounds read high
In short: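 Test agents were incubated with a DNA-repair-mutant yeast strain. Growth was then read and compared against vehicle-treated controls.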

[8] = NCI Yeast Anticancer Drug Screen. Data for the CLN2oe strain (AID 163);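 also: 0% = growth of vehicle-only control cultures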; details: S. cerevisiae CLN2oe strain, active compounds read high
In short: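 Read-out: yeast growth inhibition, expressed relative to vehicle-only controls. The strain bears an engineered cell-cycle alteration.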

[9] = NCI Yeast Anticancer Drug Screen. Data for the cln2 rad14 strain (AID 165);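 also: 0% = growth equal to vehicle treated cultures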; details: S. cerevisiae cln2 rad14 strain, active compounds read high
In short: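 cln2 rad14 yeast strain; compound exposure; growth inhibition read vs vehicle controls.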

[10] = NCI Yeast Anticancer Drug Screen. Data for the bub3 strain (AID 167); details: S. cerevisiae bub3 mutant strain, active compounds read high
In short: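 Compounds were applied to a genetically altered yeast strain carrying a cell-cycle control defect. Growth inhibition was scored against vehicle-treated controls.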

[11] = NCI Yeast Anticancer Drug Screen. Data for the wt2 strain (AID 169);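 also: 0% = growth of vehicle-treated yeast cultures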; details: S. cerevisiae wt2 strain growth inhibition, active compounds read high
In short: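 Read-out: growth inhibition versus vehicle-treated control cultures after compound exposure of the yeast strain.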

[12] = NCI Yeast Anticancer Drug Screen. Data for the mlh1 strain (AID 171);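 also: 0% = growth of vehicle-treated control cultures of the same strain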; details: S. cerevisiae mlh1 strain growth inhibition, active compounds read high
In short: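 Read-out: growth inhibition versus vehicle controls. Strain: engineered yeast with a defined DNA repair or cell cycle defect, compound-treated.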

[13] = NCI Yeast Anticancer Drug Screen. Data for the sgs1 strain (AID 173);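 also: 0% = growth of vehicle-only control cultures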; details: S. cerevisiae sgs1 mutant, active compounds read high
In short: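 Read-out: yeast growth inhibition relative to vehicle controls, following compound exposure of a strain with a defined DNA repair/cell cycle alteration.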

[14] = NCI Yeast Anticancer Drug Screen. Data for the mlh1 rad18 strain (AID 175); details: S. cerevisiae mlh1 rad18 strain growth inhibition, active compounds read high
In short: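 Yeast w/ defined DNA-repair lesions; compound exposure; growth vs vehicle controls → % inhibition.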

[15] = NCI Yeast Anticancer Drug Screen. Data for the rad18 strain (AID 177); details: S. cerevisiae rad18 mutant growth inhibition, active compounds read high
In short: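 Readout: growth inhibition vs vehicle controls. Cells: genetically altered yeast strain, DNA repair defect.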

[16] = at 5.0 µM (retest, dose inferred, filed as 0.5)
[17] = at 50.0 µM (retest, dose inferred, filed as 5.0)

## CCCCN(CCCC)CC(C(C)=O)C(c1ccccc1)c1c(O)c2ccccc2oc1=O (stereo unspecified)
[1]; at 1.2 µM
  growth inhibition: 2%
[1]; at 3.7 µM
  growth inhibition: 3%
[1]; at 11.0 µM
  growth inhibition: 2%
[1]; at 33.0 µM
  growth inhibition: 3%
[1]; at 100.0 µM
  growth inhibition: 2%
[2]; at 1.2 µM
  growth inhibition: 0%
[2]; at 3.7 µM
  growth inhibition: -1%
[2]; at 11.0 µM
  growth inhibition: -1%
[2]; at 33.0 µM
  growth inhibition: -3%
[2]; at 100.0 µM
  growth inhibition: -4%
[3]; at 1.2 µM
  growth inhibition: -7%
[3]; at 3.7 µM
  growth inhibition: -5%
[3]; at 11.0 µM
  growth inhibition: -6%
[3]; at 33.0 µM
  growth inhibition: -8%
[3]; at 100.0 µM
  growth inhibition: -3%
[4]; at 1.2 µM
  growth inhibition: 2%
[4]; at 3.7 µM
  growth inhibition: 2%
[4]; [16]
  growth inhibition: 22%
[4]; at 11.0 µM
  growth inhibition: 4%
[4]; at 33.0 µM
  growth inhibition: 3%
[4]; [17]
  growth inhibition: 22%
[4]; at 50.0 µM
  growth inhibition: 71.3% (active)
[4]; at 100.0 µM
  growth inhibition: 1%
[5]; at 1.2 µM
  growth inhibition: 3%
[5]; at 3.7 µM
  growth inhibition: 2%
[5]; [16]
  growth inhibition: 25%
[5]; at 11.0 µM
  growth inhibition: -1%
[5]; at 33.0 µM
  growth inhibition: -1%
[5]; [17]
  growth inhibition: 25%
[5]; at 50.0 µM
  growth inhibition: 69.6%
[5]; at 100.0 µM
  growth inhibition: 5%
[6]; at 1.2 µM
  growth inhibition: 5%
[6]; at 3.7 µM
  growth inhibition: 3%
[6]; at 11.0 µM
  growth inhibition: 2%
[6]; at 33.0 µM
  growth inhibition: -2%
[6]; at 100.0 µM
  growth inhibition: -24%
[7]; [16]
  growth inhibition: 10%
[7]; [17]
  growth inhibition: 10%
[7]; at 50.0 µM
  growth inhibition: 84.2% (active)
[8]; at 1.2 µM
  growth inhibition: 1%
[8]; at 3.7 µM
  growth inhibition: 6%
[8]; at 11.0 µM
  growth inhibition: 5%
[8]; at 33.0 µM
  growth inhibition: -2%
[8]; at 100.0 µM
  growth inhibition: -3%
[9]; [16]
  growth inhibition: 51%
[9]; [17]
  growth inhibition: 51%
[9]; at 50.0 µM
  growth inhibition: 81.5% (active)
[10]; at 1.2 µM
  growth inhibition: 4%
[10]; at 3.7 µM
  growth inhibition: 2%
[10]; [16]
  growth inhibition: 4%
[10]; at 11.0 µM
  growth inhibition: 15%
[10]; at 33.0 µM
  growth inhibition: 22%
[10]; [17]
  growth inhibition: 4%
[10]; at 50.0 µM
  growth inhibition: 74.5% (active)
[10]; at 100.0 µM
  growth inhibition: 6%
[11]; at 1.2 µM
  growth inhibition: 0%
[11]; at 3.7 µM
  growth inhibition: -1%
[11]; at 11.0 µM
  growth inhibition: 0%
[11]; at 33.0 µM
  growth inhibition: -1%
[11]; at 100.0 µM
  growth inhibition: 4%
[12]; at 1.2 µM
  growth inhibition: 0%
[12]; at 3.7 µM
  growth inhibition: -2%
[12]; at 11.0 µM
  growth inhibition: -2%
[12]; at 33.0 µM
  growth inhibition: 1%
[12]; at 100.0 µM
  growth inhibition: -28%
[13]; at 1.2 µM
  growth inhibition: -4%
[13]; at 3.7 µM
  growth inhibition: -6%
[13]; at 11.0 µM
  growth inhibition: -7%
[13]; at 33.0 µM
  growth inhibition: -4%
[13]; at 100.0 µM
  growth inhibition: 9%
[14]; [16]
  growth inhibition: 22%
[14]; [17]
  growth inhibition: 22%
[14]; at 50.0 µM
  growth inhibition: 76.8% (active)
[15]; at 1.2 µM
  growth inhibition: -3%
[15]; at 3.7 µM
  growth inhibition: -9%
[15]; at 11.0 µM
  growth inhibition: -10%
[15]; at 33.0 µM
  growth inhibition: -12%
[15]; at 100.0 µM
  growth inhibition: -8%

## CC1CN1C1=C(Cl)C(=O)C(N2CC2C)=C(Cl)C1=O (stereo unspecified)
[1]; at 1.2 µM
  growth inhibition: 22%
[1]; at 3.7 µM
  growth inhibition: 40%
[1]; at 11.0 µM
  growth inhibition: 64%
[1]; at 33.0 µM
  growth inhibition: 97% (active)
[1]; at 100.0 µM
  growth inhibition: 97% (active)
[2]; at 1.2 µM
  growth inhibition: 0%
[2]; at 3.7 µM
  growth inhibition: -4%
[2]; at 11.0 µM
  growth inhibition: 12%
[2]; at 33.0 µM
  growth inhibition: 81% (active)
[2]; at 100.0 µM
  growth inhibition: 97% (active)
[3]; at 1.2 µM
  growth inhibition: 8%
[3]; at 3.7 µM
  growth inhibition: 21%
[3]; at 11.0 µM
  growth inhibition: 47%
[3]; at 33.0 µM
  growth inhibition: 94% (active)
[3]; at 100.0 µM
  growth inhibition: 97% (active)
[4]; at 1.2 µM
  growth inhibition: 16%
[4]; at 3.7 µM
  growth inhibition: 27%
[4]; [16]
  growth inhibition: 19%
[4]; at 11.0 µM
  growth inhibition: 79% (active)
[4]; at 33.0 µM
  growth inhibition: 97% (active)
[4]; [17]
  growth inhibition: 95% (active)
[4]; at 50.0 µM
  growth inhibition: 46%
[4]; at 100.0 µM
  growth inhibition: 98% (active)
[5]; at 1.2 µM
  growth inhibition: 2%
[5]; at 3.7 µM
  growth inhibition: 1%
[5]; [16]
  growth inhibition: 15%
[5]; at 11.0 µM
  growth inhibition: 6%
[5]; at 33.0 µM
  growth inhibition: 92% (active)
[5]; [17]
  growth inhibition: 93% (active)
[5]; at 50.0 µM
  growth inhibition: 18.8%
[5]; at 100.0 µM
  growth inhibition: 98% (active)
[6]; at 1.2 µM
  growth inhibition: 22%
[6]; at 3.7 µM
  growth inhibition: 37%
[6]; at 11.0 µM
  growth inhibition: 50%
[6]; at 33.0 µM
  growth inhibition: 97% (active)
[6]; at 100.0 µM
  growth inhibition: 98% (active)
[7]; [16]
  growth inhibition: 39%
[7]; [17]
  growth inhibition: 96% (active)
[7]; at 50.0 µM
  growth inhibition: 69.3%
[8]; at 1.2 µM
  growth inhibition: 0%
[8]; at 3.7 µM
  growth inhibition: -8%
[8]; at 11.0 µM
  growth inhibition: -7%
[8]; at 33.0 µM
  growth inhibition: 27%
[8]; at 100.0 µM
  growth inhibition: 54%
[9]; [16]
  growth inhibition: -3%
[9]; [17]
  growth inhibition: 82% (active)
[9]; at 50.0 µM
  growth inhibition: 10.3%
[10]; at 1.2 µM
  growth inhibition: 18%
[10]; at 3.7 µM
  growth inhibition: 15%
[10]; [16]
  growth inhibition: 23%
[10]; at 11.0 µM
  growth inhibition: 29%
[10]; at 33.0 µM
  growth inhibition: 86% (active)
[10]; [17]
  growth inhibition: 93% (active)
[10]; at 50.0 µM
  growth inhibition: 45.4%
[10]; at 100.0 µM
  growth inhibition: 95% (active)
[11]; at 1.2 µM
  growth inhibition: -6%
[11]; at 3.7 µM
  growth inhibition: 3%
[11]; at 11.0 µM
  growth inhibition: 43%
[11]; at 33.0 µM
  growth inhibition: 96% (active)
[11]; at 100.0 µM
  growth inhibition: 98% (active)
[12]; at 1.2 µM
  growth inhibition: -1%
[12]; at 3.7 µM
  growth inhibition: -1%
[12]; at 11.0 µM
  growth inhibition: 24%
[12]; at 33.0 µM
  growth inhibition: 64%
[12]; at 100.0 µM
  growth inhibition: 97% (active)
[14]; [16]
  growth inhibition: 59%
[14]; [17]
  growth inhibition: 97% (active)
[14]; at 50.0 µM
  growth inhibition: 69.1%
[15]; at 1.2 µM
  growth inhibition: 92% (active)
[15]; at 3.7 µM
  growth inhibition: 96% (active)
[15]; at 11.0 µM
  growth inhibition: 96% (active)
[15]; at 33.0 µM
  growth inhibition: 97% (active)
[15]; at 100.0 µM
  growth inhibition: 97% (active)
